# What was measured:
# Settings in all cases: treatment time: 24 h
# A549-ACTB-RAB5A [1] = assay: lowest phenotypically active concentration; higher = less potent
# Summary of the method: (§1)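 Fifteen gene-edited A549, HepG2 and WPMY1 reporter lines (BFP segmentation plus GFP and RFP/FusionRed markers) were treated at 0.3, 1, 3 or 9 µM for 24 h, four wells each, then imaged live. Live-cell features per well were normalised to DMSO control wells. Deviation required ≥3 of 4 wells beyond the 95th percentile of DMSO Euclidean distances, and reproducibility required median replicate Pearson correlation above the 95th percentile of non-replicates. Phenotypic activity needed both criteria.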
# A549-GM130-SQSTM1 [2] = assay: as above
# Summary of the method: as §1
# A549-TUBA1B-RELA [3] = assay: as above
# Summary of the method: as §1
# HepG2-ACTB-RAB5A [4] = assay: as above
# Summary of the method: as §1
# A549-ACTB-RAB5A [5] = assay: phenotypically active (imaging signature differs from DMSO and reproducible) at any of 0.3-9 uM (binary (1 = active, 0 = inactive)); higher = active
# Summary of the method: as §1
# A549-CANX-COX4 = assay: as above
# Summary of the method: as §1
# A549-GM130-SQSTM1 [6] = assay: as above
# Summary of the method: as §1
# A549-TP53BP1-CLTA = assay: as above
# Summary of the method: as §1
# A549-TUBA1B-RELA [7] = assay: as above
# Summary of the method: as §1
# HepG2-ACTB-RAB5A [8] = assay: as above
# Summary of the method: as §1
# HepG2-CANX-COX4 = assay: as above
# Summary of the method: as §1
# HepG2-GM130-SQSTM1 = assay: as above
# Summary of the method: as §1
# HepG2-TP53BP1-CLTA [9] = assay: as above
# Summary of the method: as §1
# HepG2-TUBA1B-RELA = assay: as above
# Summary of the method: as §1
# WPMY1-ACTB-RAB5A = assay: as above
# Summary of the method: as §1
# WPMY1-CANX-COX4 = assay: as above
# Summary of the method: as §1
# WPMY1-GM130-SQSTM1 = assay: as above
# Summary of the method: as §1
# WPMY1-TP53BP1-CLTA = assay: as above
# Summary of the method: as §1
# WPMY1-TUBA1B-RELA = assay: as above
# Summary of the method: as §1
# HepG2-TP53BP1-CLTA [10] = assay: lowest phenotypically active concentration; higher = less potent
# Summary of the method: as §1
Structure (SMILES),lowest phenotypically active concentration (A549-ACTB-RAB5A [1]) [µM],lowest phenotypically active concentration (A549-GM130-SQSTM1 [2]) [µM],lowest phenotypically active concentration (A549-TUBA1B-RELA [3]) [µM],lowest phenotypically active concentration (HepG2-ACTB-RAB5A [4]) [µM],phenotypically active (A549-ACTB-RAB5A [5]),phenotypically active (A549-CANX-COX4),phenotypically active (A549-GM130-SQSTM1 [6]),phenotypically active (A549-TP53BP1-CLTA),phenotypically active (A549-TUBA1B-RELA [7]),phenotypically active (HepG2-ACTB-RAB5A [8]),phenotypically active (HepG2-CANX-COX4),phenotypically active (HepG2-GM130-SQSTM1),phenotypically active (HepG2-TP53BP1-CLTA [9]),phenotypically active (HepG2-TUBA1B-RELA),phenotypically active (WPMY1-ACTB-RAB5A),phenotypically active (WPMY1-CANX-COX4),phenotypically active (WPMY1-GM130-SQSTM1),phenotypically active (WPMY1-TP53BP1-CLTA),phenotypically active (WPMY1-TUBA1B-RELA),lowest phenotypically active concentration (HepG2-TP53BP1-CLTA [10]) [µM]
Cc1cc2nc(NCCCO)n(CC(=O)c3cc(C(C)(C)C)c(O)c(C(C)(C)C)c3)c2cc1C,3,3,9,9,1 (active),0 (inactive),1 (active),0 (inactive),1 (active),1 (active),0 (inactive),0 (inactive),0 (inactive),1 (active),0 (inactive),0 (inactive),0 (inactive),0 (inactive),0 (inactive),
CN(C)CCCN1c2ccccc2Sc2ccc(C(F)(F)F)cc21 [triflupromazine],3,9,9,9,1 (active),0 (inactive),1 (active),0 (inactive),1 (active),1 (active),0 (inactive),0 (inactive),0 (inactive),1 (active),1 (active),1 (active),1 (active),0 (inactive),1 (active),
CNCCCN1c2ccccc2CCc2ccccc21 [desipramine],9,3,9,9,1 (active),0 (inactive),1 (active),0 (inactive),1 (active),1 (active),0 (inactive),0 (inactive),0 (inactive),1 (active),1 (active),0 (inactive),1 (active),0 (inactive),1 (active),
N#Cc1cccc(-c2c[nH]c3ncnc(N4CCOCC4)c23)c1,9,9,9,3,1 (active),0 (inactive),1 (active),0 (inactive),1 (active),1 (active),1 (active),1 (active),1 (active),1 (active),1 (active),1 (active),0 (inactive),1 (active),0 (inactive),3
Fc1ccc([C@@H]2CCNC[C@H]2COc2ccc3c(c2)OCO3)cc1 [paroxetine],3,3,3,9,1 (active),0 (inactive),1 (active),0 (inactive),1 (active),1 (active),0 (inactive),1 (active),1 (active),1 (active),1 (active),1 (active),1 (active),1 (active),1 (active),9
O=C1Cc2cc(CCN3CCN(c4nsc5ccccc45)CC3)c(Cl)cc2N1 [ziprasidone],9,9,9,3,1 (active),0 (inactive),1 (active),0 (inactive),1 (active),1 (active),0 (inactive),1 (active),1 (active),1 (active),0 (inactive),0 (inactive),0 (inactive),0 (inactive),0 (inactive),9
O[C@H](CNC[C@H](O)[C@@H]1CCc2cc(F)ccc2O1)[C@@H]1CCc2cc(F)ccc2O1 [nebivolol],3,3,3,3,1 (active),0 (inactive),1 (active),0 (inactive),1 (active),1 (active),0 (inactive),0 (inactive),1 (active),1 (active),1 (active),1 (active),1 (active),1 (active),1 (active),9
CC(=O)Nc1ccc(NC(=S)NC(=O)c2ccc(C(C)(C)C)cc2)cc1 [Tenovin-1],1,1,1,,1 (active),0 (inactive),1 (active),0 (inactive),1 (active),0 (inactive),1 (active),0 (inactive),1 (active),1 (active),1 (active),1 (active),1 (active),1 (active),1 (active),9
N#C/C(=C/c1ccc(-c2cc(Cl)ccc2Cl)o1)C(=O)Nc1cccc2ncccc12,3,9,≤ 0.3,3,1 (active),0 (inactive),1 (active),0 (inactive),1 (active),1 (active),0 (inactive),0 (inactive),0 (inactive),0 (inactive),0 (inactive),1 (active),0 (inactive),0 (inactive),0 (inactive),
COc1ccc(Cl)cc1NC(=O)Nc1cc(C)nc2ccccc12,3,3,3,3,1 (active),0 (inactive),1 (active),0 (inactive),1 (active),1 (active),1 (active),1 (active),1 (active),1 (active),0 (inactive),0 (inactive),0 (inactive),0 (inactive),0 (inactive),3

# Reference: the supplement of paper PMC7411054
